Reference: the supplement of paper PMC10646978
± gives the standard deviation.

How the values were obtained:
Conditions in all cases: modulator concentration 10 µM
[1] = tested on: RAW-Dual (murine macrophage reporter line); experiment: NF-kB reporter (SEAP) activity fold change vs agonist alone; higher = enhanced NF-kB activity
Method in brief: (§1)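 Overnight stimulation with a PRR agonist followed pre-incubation for 1 hour at 37 °C with compound at 10 μM final. This was done in RAW-Dual murine macrophage reporter cells seeded at 50 000 per well in 384-well plates. NF-κB (SEAP, QUANTI-Blue absorbance at 620 nm) and IRF (Lucia luciferase, QUANTI-Luc luminescence) were read from the supernatant. Each reporter's fold change relative to the mean agonist-only control on the same plate was averaged over replicate plates.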

[2] = tested on: RAW-Dual (murine macrophage reporter line); experiment: IRF reporter (Lucia luciferase) activity fold change vs agonist alone; higher = enhanced IRF activity
Method in brief: as §1

[3] = tested on: RAW-Dual (murine macrophage reporter line); experiment: viability score (confluency relative to resting cells, overnight) (fraction); higher = more viable, active = viable (0.7 or more)
Method in brief: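 Overnight exposure to 10 μM final compound was carried out on RAW-Dual macrophages in 384-well plates. IncuCyte software generated two confluency masks over all wells imaged with IncuCyte. The viability score gives confluency in relation to resting cells. A compound met the cutoff if each mask exceeded 70% of resting cells.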

[4] = agonist: CpG ODN 1826 0.5 ug/mL

Structure (SMILES)	NF-kB reporter [1, 4]	NF-kB reporter ([1]; agonist: LPS 0.1 ug/mL)	NF-kB reporter ([1]; agonist: MPLA […])	IRF reporter ([2]; agonist: 3'3'-cGAMP 10 ug/mL)	IRF reporter ([2]; agonist: LPS 0.1 ug/mL)	IRF reporter ([2]; agonist: MPLA […])	viability score [3]
CN(C)c1nc(CNC(=O)c2cnn(-c3ccccc3)n2)nc(N2CCCC2)n1	1.01 ± 0.052	1.1 ± 0.086	1.02 ± 0.11	1.05 ± 0.054	1.26 ± 0.08	1.13 ± 0.31	1.02 (active)
CCc1ccc(NC(=O)CSc2nc3c([nH]c4ccccc43)c(=O)n2C)cc1	0.809 ± 0.053	0.745 ± 0.06	0.776 ± 0.061	1 ± 0.08	1.13 ± 0.14	1.07 ± 0.18	0.483 (inactive)
CNCCC=C1c2ccccc2CCc2ccccc21.Cl	0.45 ± 0.07	1.14 ± 0.21	1.8 ± 0.13	0.41 ± 0.014	1.11 ± 0.24	1.99 ± 0.4	0.293 (inactive)
COc1ccc(OC)c2sc(NC(=O)C(C)C)nc12	0.97 ± 0.075	1.02 ± 0.059	1 ± 0.031	0.837 ± 0.06	0.885 ± 0.11	0.828 ± 0.14	0.993 (active)
Nc1nc(=O)[nH]cc1F	0.84 ± 0.12	1.07 ± 0.085	1.08 ± 0.11	1.02 ± 0.049	1.23 ± 0.071	1.33 ± 0.11	1.01 (active)
CNCC[C@@H](Oc1cccc2ccccc12)c1cccs1 [Prestw-1708]	0.661 ± 0.054	0.98 ± 0.073	1.18 ± 0.19	1.19 ± 0.076	1.11 ± 0.16	1.16 ± 0.28	0.384 (inactive)
C=CCNC(N)=S	1.37 ± 0.2	1 ± 0.32	0.931 ± 0.077	0.898 ± 0.027	1.06 ± 0.4	0.986 ± 0.17	1.01 (active)
CCN(CC)CCOC(=O)c1ccc(N)cc1.Cl	1.29 ± 0.2	1.08 ± 0.26	1.89 ± 0.82	0.923 ± 0.039	1.22 ± 0.43	1.16 ± 0.13	0.996 (active)
CCOC(=O)C1=C(C)NC(C)=C(C(=O)OCC)C1c1ccc(OC)cc1OC	1.01 ± 0.21	1.27 ± 0.12	1.16 ± 0.18	1.01 ± 0.033	1 ± 0.24	1.25 ± 0.24	1 (active)
O=C(Nc1ccccc1Cl)c1ccc(OCC2CCCO2)nc1 (stereo unspecified)	1.17 ± 0.066	1.06 ± 0.12	0.981 ± 0.026	1.3 ± 0.35	1 ± 0.058	0.976 ± 0.098	0.999 (active)
CC(=NN1CCN(Cc2cccc3ccccc23)CC1)c1ccc(Cl)cc1	0.9 ± 0.086	1.06 ± 0.077	1.01 ± 0.086	1 ± 0.068	1.19 ± 0.13	0.992 ± 0.12	1.01 (active)
CC(=O)Nc1ccc(NC(=S)NC(=O)C=Cc2ccc(Cl)cc2)cc1	1.08 ± 0.069	1.09 ± 0.096	0.946 ± 0.025	0.838 ± 0.089	0.932 ± 0.1	0.787 ± 0.22	0.991 (active)
O=C1Cc2cc(NC(=O)c3ccc(OC(F)(F)F)cc3)ccc2N1	1.19 ± 0.083	0.929 ± 0.076	0.998 ± 0.068	0.643 ± 0.034	0.959 ± 0.059	0.99 ± 0.13	1 (active)
